Laboratory results from the supplement of paper PMC10849652.
Targets with a hit are over-represented here; the source holds about 8,800 in all. About 0.5% of all pairs of compound and target were hits. A number with no mark means an inactive call.

Columns and labels:
Assay in all cases: log2 fold change, soluble protein after heating vs DMSO (PISA); higher = thermal stabilisation; K562 lysate, 10 uM; active = over 0.2 and 3.5 SD of the protein, either way, in both replicates (recomputed)
lapatinib = compound: CS(=O)(=O)CCNCc1ccc(-c2ccc3ncnc(Nc4ccc(OCc5cccc(F)c5)c(Cl)c4)c3c2)o1 [lapatinib]
Summary of the method: (§1)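 The values are log-two fold changes in thermal stability compared with solvent controls and come from duplicates. They were obtained by TMTpro 16plex LC-MS/MS, with channel sums equalised, on the supernatant after 21,000xg for 90 min. That supernatant came from crude K562 extract at 1 mg/mL protein treated with 10 μM compound for 30 min, heated for 3 min across 48°C-58°C, pooled and brought to 0.5% NP-40 at 4°C.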

pictilisib = compound: CS(=O)(=O)N1CCN(Cc2cc3nc(-c4cccc5[nH]ncc45)nc(N4CCOCC4)c3s2)CC1 [pictilisib]
Summary of the method: as §1

crizotinib = compound: C[C@@H](Oc1cc(-c2cnn(C3CCNCC3)c2)cnc1N)c1c(Cl)ccc(F)c1Cl [crizotinib]
Summary of the method: as §1

[1] = compound: C[C@H](C1=CC=C(C=C1)C(=O)NC2=C3C=CNC3=NC=C2)N
Summary of the method: as §1

duvelisib = compound: C[C@H](Nc1ncnc2nc[nH]c12)c1cc2cccc(Cl)c2c(=O)n1-c1ccccc1 [duvelisib]
Summary of the method: as §1

gandotinib = compound: Cc1cc(Nc2cc(CN3CCOCC3)c3nc(C)c(Cc4ccc(Cl)cc4F)n3n2)n[nH]1 [gandotinib]
Summary of the method: as §1

tozasertib = compound: Cc1cc(Nc2cc(N3CCN(C)CC3)nc(Sc3ccc(NC(=O)C4CC4)cc3)n2)n[nH]1 [tozasertib]
Summary of the method: as §1

doramapimod = compound: Cc1ccc(-n2nc(C(C)(C)C)cc2NC(=O)Nc2ccc(OCCN3CCOCC3)c3ccccc23)cc1 [doramapimod]
Summary of the method: as §1

bafetinib = compound: Cc1ccc(NC(=O)c2ccc(CN3CC[C@H](N(C)C)C3)c(C(F)(F)F)c2)cc1Nc1nccc(-c2cncnc2)n1 [bafetinib]
Summary of the method: as §1

[2] = compound: Cc1cccc(CC(=O)N2CCc3c2ccc(-c2cn(C)c4ncnc(N)c24)c3F)n1
Summary of the method: as §1

nilotinib = compound: Cc1cn(-c2cc(NC(=O)c3ccc(C)c(Nc4nccc(-c5cccnc5)n4)c3)cc(C(F)(F)F)c2)cn1 [nilotinib]
Summary of the method: as §1

[3] = compound: Cc1nc(Nc2n[nH]c3c2CN(C(=O)N[C@H](CN(C)C)c2ccccc2)C3(C)C)c2sccc2n1
Summary of the method: as §1

dasatinib = compound: Cc1nc(Nc2ncc(C(=O)Nc3c(C)cccc3Cl)s2)cc(N2CCN(CCO)CC2)n1 [dasatinib]
Summary of the method: as §1

[4] = compound: Cc1ncc(-c2ccnc(Nc3ccc(S(C)(=O)=O)cc3)n2)n1C(C)C
Summary of the method: as §1

[5] = compound: Cn1cc(-c2ccc3c(c2)CCN3C(=O)Cc2cccc(C(F)(F)F)c2)c2c(N)ncnc21
Summary of the method: as §1

quisinostat = compound: Cn1cc(CNCC2CCN(c3ncc(C(=O)NO)cn3)CC2)c2ccccc21 [quisinostat]
Summary of the method: as §1

tipifarnib = compound: Cn1cncc1[C@@](N)(c1ccc(Cl)cc1)c1ccc2c(c1)c(-c1cccc(Cl)c1)cc(=O)n2C [tipifarnib]
Summary of the method: as §1

[6] = compound: NC(=O)Nc1cc(-c2cccc(F)c2)sc1C(=O)N[C@H]1CCCNC1
Summary of the method: as §1

[7] = compound: NC(=O)c1cnc(N[C@@H]2CCCC[C@@H]2N)nc1Nc1cccc(-n2nccn2)c1
Summary of the method: as §1

[8] = compound: NC1(c2ccc(-c3nc4ccn5c(=O)[nH]nc5c4cc3-c3ccccc3)cc2)CCC1
Summary of the method: as §1

Chain of UniProt P42684 (P42684 whole entry, looked up): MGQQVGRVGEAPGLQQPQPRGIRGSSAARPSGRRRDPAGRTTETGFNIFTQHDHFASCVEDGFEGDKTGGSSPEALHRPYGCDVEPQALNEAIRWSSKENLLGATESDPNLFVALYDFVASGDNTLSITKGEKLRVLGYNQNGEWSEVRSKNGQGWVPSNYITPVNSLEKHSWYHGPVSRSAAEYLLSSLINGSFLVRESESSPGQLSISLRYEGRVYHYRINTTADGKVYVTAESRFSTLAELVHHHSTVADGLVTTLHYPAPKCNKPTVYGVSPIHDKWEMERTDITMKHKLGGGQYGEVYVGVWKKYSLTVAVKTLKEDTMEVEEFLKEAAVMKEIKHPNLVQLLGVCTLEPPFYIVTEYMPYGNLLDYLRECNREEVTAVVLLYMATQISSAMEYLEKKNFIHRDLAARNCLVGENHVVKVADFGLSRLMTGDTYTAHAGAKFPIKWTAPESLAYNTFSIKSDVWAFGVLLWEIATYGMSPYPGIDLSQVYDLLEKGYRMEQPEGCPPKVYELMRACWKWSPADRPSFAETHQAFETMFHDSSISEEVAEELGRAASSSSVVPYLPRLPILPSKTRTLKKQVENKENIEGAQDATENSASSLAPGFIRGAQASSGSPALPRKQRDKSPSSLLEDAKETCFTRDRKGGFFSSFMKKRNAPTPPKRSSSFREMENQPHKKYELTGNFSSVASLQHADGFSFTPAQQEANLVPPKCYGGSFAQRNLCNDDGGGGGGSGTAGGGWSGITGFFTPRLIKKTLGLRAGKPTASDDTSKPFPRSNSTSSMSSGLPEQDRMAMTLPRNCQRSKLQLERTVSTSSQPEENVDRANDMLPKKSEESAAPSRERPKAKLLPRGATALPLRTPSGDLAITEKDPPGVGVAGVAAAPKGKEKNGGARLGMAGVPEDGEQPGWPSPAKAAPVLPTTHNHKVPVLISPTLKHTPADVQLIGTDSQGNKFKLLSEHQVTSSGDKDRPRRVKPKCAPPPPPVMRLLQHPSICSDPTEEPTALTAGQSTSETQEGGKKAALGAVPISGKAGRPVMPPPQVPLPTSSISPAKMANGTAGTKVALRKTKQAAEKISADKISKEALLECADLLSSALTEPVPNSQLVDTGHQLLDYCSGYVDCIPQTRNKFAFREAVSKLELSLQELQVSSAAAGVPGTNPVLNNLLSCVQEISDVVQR
Chain of UniProt Q12904 (Q12904 whole entry, looked up): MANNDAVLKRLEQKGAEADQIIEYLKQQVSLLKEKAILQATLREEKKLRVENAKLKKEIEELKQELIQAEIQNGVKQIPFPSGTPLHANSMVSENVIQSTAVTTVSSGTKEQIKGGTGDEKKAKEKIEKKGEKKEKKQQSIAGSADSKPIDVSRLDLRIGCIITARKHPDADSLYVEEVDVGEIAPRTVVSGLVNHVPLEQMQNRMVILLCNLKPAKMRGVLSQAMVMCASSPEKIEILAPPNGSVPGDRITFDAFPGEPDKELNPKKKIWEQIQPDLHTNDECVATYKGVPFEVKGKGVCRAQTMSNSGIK
Chain of UniProt Q6NXT1 (Q6NXT1 whole entry, looked up): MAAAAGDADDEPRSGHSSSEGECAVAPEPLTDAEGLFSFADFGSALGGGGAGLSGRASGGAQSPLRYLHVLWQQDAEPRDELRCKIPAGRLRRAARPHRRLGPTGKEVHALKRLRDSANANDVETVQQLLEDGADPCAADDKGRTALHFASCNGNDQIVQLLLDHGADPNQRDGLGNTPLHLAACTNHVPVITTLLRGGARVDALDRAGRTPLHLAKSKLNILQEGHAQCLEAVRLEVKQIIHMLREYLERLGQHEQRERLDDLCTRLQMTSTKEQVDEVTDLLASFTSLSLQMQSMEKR
Chain of UniProt Q9NWB6 (Q9NWB6 whole entry, looked up): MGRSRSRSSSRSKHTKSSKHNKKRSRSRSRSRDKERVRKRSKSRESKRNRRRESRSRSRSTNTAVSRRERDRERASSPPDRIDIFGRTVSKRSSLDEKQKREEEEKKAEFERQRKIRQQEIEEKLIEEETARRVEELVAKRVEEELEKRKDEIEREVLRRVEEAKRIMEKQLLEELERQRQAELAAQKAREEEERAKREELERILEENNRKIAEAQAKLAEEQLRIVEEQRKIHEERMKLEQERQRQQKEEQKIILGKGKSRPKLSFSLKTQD
Chain of UniProt Q9BVK2 (Q9BVK2 whole entry, looked up): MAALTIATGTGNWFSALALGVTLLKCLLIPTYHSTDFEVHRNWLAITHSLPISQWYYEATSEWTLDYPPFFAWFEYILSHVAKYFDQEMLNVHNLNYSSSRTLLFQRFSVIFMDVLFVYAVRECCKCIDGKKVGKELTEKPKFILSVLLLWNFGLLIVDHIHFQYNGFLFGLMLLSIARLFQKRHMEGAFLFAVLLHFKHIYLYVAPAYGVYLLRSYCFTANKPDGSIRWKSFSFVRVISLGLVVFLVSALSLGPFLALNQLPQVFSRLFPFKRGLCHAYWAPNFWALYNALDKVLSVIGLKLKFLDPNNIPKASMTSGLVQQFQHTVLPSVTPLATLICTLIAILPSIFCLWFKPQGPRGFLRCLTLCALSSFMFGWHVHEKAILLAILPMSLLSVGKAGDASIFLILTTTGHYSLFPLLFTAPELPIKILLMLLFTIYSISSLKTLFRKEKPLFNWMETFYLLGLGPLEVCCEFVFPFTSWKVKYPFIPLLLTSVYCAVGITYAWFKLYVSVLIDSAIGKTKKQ
Chain of UniProt P51825 (P51825 whole entry, looked up): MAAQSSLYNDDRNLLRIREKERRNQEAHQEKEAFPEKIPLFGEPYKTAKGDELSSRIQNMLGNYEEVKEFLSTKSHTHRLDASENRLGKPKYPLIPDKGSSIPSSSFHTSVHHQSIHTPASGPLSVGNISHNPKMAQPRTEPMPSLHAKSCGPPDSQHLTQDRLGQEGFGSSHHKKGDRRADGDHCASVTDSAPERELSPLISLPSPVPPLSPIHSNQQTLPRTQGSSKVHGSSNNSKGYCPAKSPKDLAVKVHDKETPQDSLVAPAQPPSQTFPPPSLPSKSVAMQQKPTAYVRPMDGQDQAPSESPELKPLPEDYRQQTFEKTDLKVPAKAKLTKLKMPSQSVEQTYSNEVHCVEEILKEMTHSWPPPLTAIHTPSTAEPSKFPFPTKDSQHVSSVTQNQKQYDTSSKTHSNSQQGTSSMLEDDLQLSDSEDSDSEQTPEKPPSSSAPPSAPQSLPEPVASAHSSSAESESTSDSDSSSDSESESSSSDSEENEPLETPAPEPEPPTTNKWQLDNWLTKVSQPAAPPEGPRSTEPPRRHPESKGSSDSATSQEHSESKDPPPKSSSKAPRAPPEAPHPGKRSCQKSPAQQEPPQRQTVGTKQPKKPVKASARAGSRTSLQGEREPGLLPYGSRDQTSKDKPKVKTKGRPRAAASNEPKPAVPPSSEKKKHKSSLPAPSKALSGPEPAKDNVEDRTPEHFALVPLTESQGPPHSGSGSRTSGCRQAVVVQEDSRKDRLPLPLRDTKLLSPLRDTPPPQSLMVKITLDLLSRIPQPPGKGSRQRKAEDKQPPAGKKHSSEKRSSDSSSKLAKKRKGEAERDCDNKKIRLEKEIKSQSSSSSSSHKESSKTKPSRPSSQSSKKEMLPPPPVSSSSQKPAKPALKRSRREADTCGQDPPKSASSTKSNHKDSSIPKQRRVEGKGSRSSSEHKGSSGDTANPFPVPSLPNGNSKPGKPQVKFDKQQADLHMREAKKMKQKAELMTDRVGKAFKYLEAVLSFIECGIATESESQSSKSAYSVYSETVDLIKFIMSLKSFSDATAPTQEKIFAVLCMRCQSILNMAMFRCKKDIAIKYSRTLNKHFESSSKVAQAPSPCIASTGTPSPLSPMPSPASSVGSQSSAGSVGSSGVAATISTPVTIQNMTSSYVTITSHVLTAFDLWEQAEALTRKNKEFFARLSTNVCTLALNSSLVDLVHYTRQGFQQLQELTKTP
Chain of UniProt P42330 (P42330 whole entry, looked up): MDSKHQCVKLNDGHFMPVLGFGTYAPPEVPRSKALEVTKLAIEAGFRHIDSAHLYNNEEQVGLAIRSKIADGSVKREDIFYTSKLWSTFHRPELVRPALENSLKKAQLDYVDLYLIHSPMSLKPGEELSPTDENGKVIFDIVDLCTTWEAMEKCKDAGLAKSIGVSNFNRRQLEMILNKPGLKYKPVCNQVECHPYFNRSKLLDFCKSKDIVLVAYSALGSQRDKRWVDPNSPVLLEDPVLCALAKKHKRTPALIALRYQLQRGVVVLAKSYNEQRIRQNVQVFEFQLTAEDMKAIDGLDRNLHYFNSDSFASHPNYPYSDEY
Chain of UniProt Q3SY69 (Q3SY69 whole entry, looked up): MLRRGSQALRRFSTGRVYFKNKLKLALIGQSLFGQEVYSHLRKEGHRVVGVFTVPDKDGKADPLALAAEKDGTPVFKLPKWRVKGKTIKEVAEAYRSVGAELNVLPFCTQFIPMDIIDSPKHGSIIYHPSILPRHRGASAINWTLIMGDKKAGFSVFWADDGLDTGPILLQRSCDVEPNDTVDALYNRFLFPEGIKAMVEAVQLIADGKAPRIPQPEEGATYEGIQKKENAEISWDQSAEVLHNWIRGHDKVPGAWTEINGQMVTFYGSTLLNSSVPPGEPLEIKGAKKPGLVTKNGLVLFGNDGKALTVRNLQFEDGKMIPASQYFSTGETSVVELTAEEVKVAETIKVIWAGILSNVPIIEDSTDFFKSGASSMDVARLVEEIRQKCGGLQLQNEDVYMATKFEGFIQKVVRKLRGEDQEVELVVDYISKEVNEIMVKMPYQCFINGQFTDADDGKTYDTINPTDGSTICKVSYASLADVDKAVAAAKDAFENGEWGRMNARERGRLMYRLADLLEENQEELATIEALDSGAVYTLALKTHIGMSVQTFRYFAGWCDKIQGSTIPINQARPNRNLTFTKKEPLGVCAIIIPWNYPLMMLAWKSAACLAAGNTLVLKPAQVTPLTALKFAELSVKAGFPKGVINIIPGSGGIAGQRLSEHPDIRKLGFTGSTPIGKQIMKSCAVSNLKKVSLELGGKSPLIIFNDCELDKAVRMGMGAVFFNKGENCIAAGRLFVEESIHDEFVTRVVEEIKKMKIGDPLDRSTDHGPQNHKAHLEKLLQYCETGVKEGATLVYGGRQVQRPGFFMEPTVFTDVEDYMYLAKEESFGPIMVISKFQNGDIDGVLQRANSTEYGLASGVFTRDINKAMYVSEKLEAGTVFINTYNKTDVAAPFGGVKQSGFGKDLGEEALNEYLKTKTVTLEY

Target | log2 fold change (lapatinib) | log2 fold change (pictilisib) | log2 fold change (crizotinib) | log2 fold change [1] | log2 fold change (duvelisib) | log2 fold change (gandotinib) | log2 fold change (tozasertib) | log2 fold change (doramapimod) | log2 fold change (bafetinib) | log2 fold change [2] | log2 fold change (nilotinib) | log2 fold change [3] | log2 fold change (dasatinib) | log2 fold change [4] | log2 fold change [5] | log2 fold change (quisinostat) | log2 fold change (tipifarnib) | log2 fold change [6] | log2 fold change [7] | log2 fold change [8]
AGL (UniProt P35573) | -0.004 | 0 | -0.019 | 0.115 | -0.013 | -0.094 | 0.014 | 0.029 | -0.037 | -0.059 | -0.024 | -0.007 | -0.027 | -0.005 | 0.028 | -0.016 | 0.016 | 0.038 | 0.016 | -0.007
AGTPBP1 (UniProt Q9UPW5) | 0.008 | -0.103 | -0.121 | 0.018 | 0.009 | -0.271 | 0.028 | 0.007 | 0.001 | 0.113 | 0.077 | -0.205 | 0.038 | 0.1 | -0.032 | -0.197 | 0.207 | 0.038 | 0.045 | 0.115
ALDH5A1 isoform 2 (UniProt P51649) | -0.012 | -0.049 | -0.044 | 0 | -0.056 | -0.059 | 0.005 | -0.011 | 0.008 | -0.035 | 0.003 | -0.019 | -0.005 | -0.015 | -0.003 | 0.028 | -0.063 | 0.04 | 0.004 | -0.023
AK2 (UniProt P54819) | 0.058 | -0.005 | -0.007 | 0.076 | -0.031 | 0 | 0 | 0.061 | 0.005 | -0.046 | 0.003 | -0.006 | 0.079 | -0.013 | -0.022 | 0.024 | 0.007 | -0.066 | 0.013 | 0.004
ABHD11 (UniProt Q8NFV4) | 0.024 | 0.033 | -0.019 | -0.121 | 0.028 | 0.853 (active) | 0.081 | -0.034 | 0.009 | 0.05 | -0.001 | -0.021 | -0.005 | -0.044 | 0.079 | 0.081 | 0.042 | -0.016 | 0.04 | -0.003
ACIN1 isoform 5 (UniProt Q9UKV3) | 0.012 | -0.024 | 0.034 | 0.022 | -0.002 | -0.003 | 0.003 | 0.01 | -0.013 | 0.002 | 0.017 | -0.018 | -0.012 | 0.001 | 0.008 | 0.011 | 0 | -0.063 | 0.024 | 0.01
ANKRD54 (UniProt Q6NXT1) | 0.038 | -0.008 | 0.058 | 0.01 | 0.008 | 0.049 | -0.002 | 0.044 | -0.029 | -0.007 | 0.053 | -0.003 | -0.013 | 0.05 | -0.018 | -0.024 | 0.019 | -0.013 | 0 | 0.04
AKR1C3 (UniProt P42330) | -0.03 | -0.024 | -0.039 | -0.014 | -0.036 | 0.052 | -0.003 | 0.022 | 0.022 | -0.026 | -0.007 | 0.046 | 0.209 | -0.079 | -0.038 | -0.055 | 0.04 | 0.036 | -0.059 | -0.013
ALDH1L2 (UniProt Q3SY69) | 0.029 | -0.01 | -0.032 | -0.066 | 0.003 | 0.039 | 0.032 | 0.005 | -0.029 | 0.083 | -0.013 | 0.01 | -0.021 | 0.012 | 0.046 | -0.027 | 0.012 | 0.026 | 0.05 | -0.042
AFF1 isoform 2 (UniProt P51825) | -0.055 | -0.063 | 0.005 | -0.396 (active) | 0.067 | 0.341 | 0.066 | 0.064 | -0.04 | 0.696 (active) | -0.069 | 0.022 | 0.059 | 0.069 | -0.043 | -0.01 | 0.028 | -0.005 | 0.194 | 0.008
ABL2 (UniProt P42684) | -0.053 | -0.029 | 0.367 | -0.216 | 0.079 | 0.228 | 0.273 | -0.04 | 0.439 | 0 | -0.084 | 0.157 | 0.067 | 0.091 | 0.064 | -0.16 | -0.116 | 0.103 | -0.028 | -0.027
ACACA isoform 4 (UniProt Q13085) | -0.019 | 0 | -0.081 | -0.001 | 0.032 | -0.068 | 0.033 | 0.045 | -0.056 | 0.061 | -0.032 | 0.004 | -0.037 | 0.028 | 0.043 | -0.024 | 0.081 | 0.03 | 0.01 | -0.019
AIMP1 isoform 2 (UniProt Q12904) | -0.019 | -0.004 | -0.05 | 0.023 | 0.007 | -0.085 | -0.008 | -0.015 | -0.041 | -0.012 | -0.013 | -0.016 | -0.076 | 0.019 | 0.023 | 0.01 | 0.013 | 0.044 | -0.011 | 0.001
ARGLU1 (UniProt Q9NWB6) | 0.038 | 0.013 | 0.043 | -0.062 | -0.023 | -0.119 | 0.045 | 0.019 | -0.014 | 0.013 | -0.012 | -0.007 | 0.058 | -0.018 | 0.096 | 0.022 | -0.043 | -0.133 | -0.012 | 0.016
ALG8 (UniProt Q9BVK2) | -0.043 | -0.043 | 0.017 | -0.211 | -0.013 | 0 | 0.116 | -0.06 | -0.08 | 0.087 | -0.007 | -0.008 | -0.051 | -0.077 | 0.02 | 0.019 | -0.165 | 0.043 | -0.025 | -0.006
ABCF2 isoform 2 (UniProt Q9UG63) | -0.038 | -0.005 | -0.011 | -0.001 | 0.021 | -0.097 | 0.057 | -0.002 | -0.025 | -0.024 | 0.001 | -0.001 | -0.036 | -0.024 | 0.005 | -0.022 | 0.002 | 0.042 | -0.002 | -0.023
